Compound activity (PubChem BioAssay)
Vaccinia Venus: qHTS for Stage-Specific Inhibitors of Vaccinia Orthopoxvirus: Venus Reporter Primary qHTS; Potency, µM (doses to about 36.5 µM), usual class: inhibitors; AID 720580, 2013; 330,000 tested, 0.46% active; Vaccinia virus Venus reporter expression, fluorescence; calls by dose curve; tested in A549 cells; further: nearly all actives have a fitted effect of over 30% in size
HCMV antiviral: qHTS Assay for inhibitors of the human cytomegalovirus (HCMV) | 410,000 tested, 4.5% active | HFF cells, HCMV-luciferase reporter, 72 h; hits give low values | activity change, negative = inhibition, % at 57.5 µM; in the data active means activity change below about -60%; inconclusive means no clear call, values can overlap the other calls; inactive means above about -39%
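Cell-based, HFFs, 1000 cells/well, 16 h 37C; cpds in DMSO + HCMV-luc, MOI 1 PFU/cell; 72 h 37C; OneGlo luminescence after 5 min RT; norm. to buffer vs Salinomycin 10uM.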
FMDV antiviral: High Throughput Screening for Foot and Mouth Disease Virus Antivirals; Potency, µM (highest dose often 57.9 µM), hits mostly inhibitors; AID 1159524, 2015; FMDV antiviral cell-based qHTS; 410,000 tested, 1.2% active; calls by dose curve; tested in HEK293T cells; further: read-out not given here; nearly all actives have a fitted effect of over 45% in size
VACV mCherry inh: qHTS for Stage-Specific Inhibitors of Vaccinia Orthopoxvirus: mCherry Reporter Primary qHTS | 310,000 tested, 0.63% active | Potency, µM (top dose mostly 36.5 µM), hits mostly inhibitors | Vaccinia virus mCherry reporter infection, fluorescence; calls by dose curve; tested in A549 cells; further: nearly all actives have a fitted effect of over 35% in size
HCV inh: qHTS Assay for Inhibitors of Hepatitis C Virus (HCV) | Huh7.5.1 HCVcc-Cre infection, luciferase reporter, 44 h | Potency, µM (titrated, usually from 41.8 µM), hits mostly inhibitors | 340,000 tested, 3.4% active | AID 651820, 2012; active means well fitted inhibition curve with a large enough effect; inconclusive means small, poorly fitted or top-dose-only effect, or another doubt; inactive means no such curve, though single readings can be large or run the other way
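Seed cells (1,000/well) for 4 h; treat with compound and infect with HCVcc-Cre, moi about 0.5. Incubate 44 h, then detect luciferase activity.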
Large screens that a line does not name were inactive. Compounds with a hit are over-represented: about 7.3% of the library has one in this group of screens.

CCOc1ccc(C(=O)Nc2ccc3nc(Nc4cccc(C(F)(F)F)c4)cc(C)c3c2)cc1OCC	HCMV antiviral -62 (no result: HCV inh)
COc1cccc(NC(=O)c2ccc(-c3ccc([N+](=O)[O-])cc3)o2)c1	HCMV antiviral inconclusive
Cc1cc(NC(=O)CCC(=O)N(Cc2ccco2)C2(C(=O)NC3CCCC3)CCC(C)CC2)no1 (stereo unspecified)	HCV inh 14µM
O[N+]1=CC=CCC1=S.On1ccccc1=S.[Zn]	Vaccinia Venus inconclusive, FMDV antiviral 8.9µM, VACV mCherry inh inconclusive (no result: HCMV antiviral, HCV inh)
COc1cccc(Cn2cnc3c2c(=O)n(C)c(=O)n3C)c1	HCMV antiviral inconclusive (no result: HCV inh)
COc1cccc2[nH]c3c(N4CCc5ccccc5C4)ncnc3c12	FMDV antiviral inconclusive, VACV mCherry inh inconclusive, HCV inh 11µM (no result: HCMV antiviral)
O=C(c1ccncc1)N1CCN(c2cc(-c3ccccc3)nc3cc(-c4cccc(Cl)c4)nn23)CC1	Vaccinia Venus inconclusive, FMDV antiviral 28µM, VACV mCherry inh inconclusive (no result: HCV inh)
COc1ccc(Cl)cc1NC(=O)COC(=O)c1c(-c2ccccc2)noc1C	FMDV antiviral inconclusive, HCV inh 4µM (no result: Vaccinia Venus, VACV mCherry inh)
CNC(=S)N/N=C/c1cn(CCOc2cccc(OC)c2)c2ccccc12	Vaccinia Venus inconclusive, VACV mCherry inh 4µM, HCV inh 10µM
Cc1ccc(-c2nnc(Nc3ccc4c(c3)OCO4)c3ccccc23)cc1S(N)(=O)=O	HCMV antiviral -73, VACV mCherry inh inconclusive, HCV inh inconclusive
CCCn1c(NC(=O)c2cccc(C)c2C)nc2ccccc21	HCV inh 11µM (no result: Vaccinia Venus, HCMV antiviral, VACV mCherry inh)
O=C(OC1C2CCC1C1CN(CCc3ccccc3)CC12)c1ccccc1 (stereo unspecified)	HCMV antiviral -68, FMDV antiviral inconclusive
CCN(Cc1ccccc1)C1CCN(Cc2ccc(SC)cc2)CC1	HCMV antiviral inconclusive, HCV inh 7.1µM
CCc1nc(-c2ccc(OC)c(OC)c2)cc2cc(OC)c(OC)cc12	HCV inh 3.16µM
Cc1ccc(NC(C)C(=O)N/N=C/c2ccc([N+](=O)[O-])s2)cc1 (stereo unspecified)	Vaccinia Venus inconclusive, HCMV antiviral -70, VACV mCherry inh inconclusive, HCV inh inconclusive
Cc1ccc(C(=O)N/C(=C\c2ccc(-c3cccc([N+](=O)[O-])c3)o2)C(=O)NCCCN(C)C)cc1	Vaccinia Venus inconclusive, VACV mCherry inh inconclusive, HCV inh inconclusive
COc1ccc(C(C)(O)c2nc(-c3cccc(C(F)(F)F)c3)cs2)cc1 (stereo unspecified)	HCMV antiviral -66.7 (no result: HCV inh)
CCCN(C(=O)c1cc(-c2ccco2)nc2ccccc12)c1c(N)n(Cc2ccccc2)c(=O)[nH]c1=O	none
COc1ccc(S(=O)(=O)NCCc2csc3nc(-c4ccc(Cl)cc4)nn23)cc1C	none (no result: HCV inh)
Cc1cccc([C@@H]2CN(C)CCc3c2cc(O)c(O)c3Cl)c1	none (no result: Vaccinia Venus, HCMV antiviral, VACV mCherry inh, HCV inh)
COc1ccc(NC(=O)c2cc3c(s2)-c2c(C)cccc2OC3)cc1Cl	Vaccinia Venus inconclusive, VACV mCherry inh inconclusive (no result: HCV inh)
CCN(CC)c1ccc(/C=C(\C#N)C(=O)c2ccc(Br)cc2)cc1	HCMV antiviral -64.6
CC[C@]12c3[nH]c4cc(CCC(=O)N(C)C)ccc4c3CCN1C(=O)[C@@H](CC(=O)NC/C=C(\C)CCC=C(C)C)C[C@@H]2C(=O)N1CCN(C(=O)C2CC2)CC1	VACV mCherry inh inconclusive, HCV inh inconclusive
Cc1ccc(C(=O)NCC(=O)Nc2ccncc2)cc1	none (no result: Vaccinia Venus, VACV mCherry inh)
COc1ccc(-c2nc3cnc(OC)nc3n(CCc3ccccc3)c2=O)cc1	none (no result: Vaccinia Venus, HCMV antiviral, VACV mCherry inh, HCV inh)
Cc1cccc(CN2Cc3cccc4c3[C@H](C=CC4)CC2=O)c1	none (no result: HCMV antiviral, FMDV antiviral, HCV inh)
COc1ccc(-c2nc(CSCC(=O)N3CCN(c4cc(Cl)ccc4C)CC3)c(C)o2)cc1	Vaccinia Venus inconclusive, HCMV antiviral -80.3, FMDV antiviral inconclusive, VACV mCherry inh inconclusive (no result: HCV inh)
Cc1cc(NC(=O)c2cccs2)n(-c2nc3ccccc3[nH]2)n1	HCMV antiviral inconclusive, FMDV antiviral inconclusive, VACV mCherry inh inconclusive, HCV inh inconclusive
C[C@]12CCC(=O)C=C1CCC1C2CC[C@@]2(C)C1CC[C@@H]2O (stereo partly specified)	none
O=C(N/N=C/c1ccc(-c2cccc(C(F)(F)F)c2)o1)c1ccccc1Br	HCMV antiviral -62.0, HCV inh inconclusive (no result: FMDV antiviral)
CCC(C)NS(=O)(=O)c1ccc(NC(=O)C2CCN(C(=O)c3ccco3)CC2)cc1 (stereo unspecified)	HCV inh inconclusive
C=C1C(O)[C@@H]2O[C@]3(CC[C@H](/C=C/C(C)[C@@H]4CC(C)=CC5(O[C@H](C[C@@](C)(O)CO)CCC5O)O4)O3)CC[C@H]2O[C@@H]1C(O)CC(C)[C@H]1OC2(CCCCO2)CCC1C (stereo partly specified)	Vaccinia Venus 10µM, VACV mCherry inh inconclusive, HCV inh 1.4µM (no result: HCMV antiviral)
CC1=C(C(=O)Nc2cc(C(=O)N3CCC(C)CC3)ccc2C)SCCO1	HCMV antiviral -63
CCOCCCNC(=S)N1CCN(c2nc(-c3ccccc3)cs2)CC1	HCMV antiviral -86, FMDV antiviral inconclusive, HCV inh 10µM (no result: Vaccinia Venus, VACV mCherry inh)
CCCCCCCSc1cc(OC)c(CCN(C)C)cc1OC	Vaccinia Venus 10µM, VACV mCherry inh inconclusive, HCV inh inconclusive
CCOC(=O)N1CCN(C(=O)COC(=O)c2cc(Cl)c(O)c(Cl)c2)CC1	HCMV antiviral -73.5
Cc1ccc(CNC(=O)C2CCCN(c3nc4ccccc4n4cccc34)C2)cc1 (stereo unspecified)	none (no result: HCV inh)
c1ccc(OCCOCCOc2ccccc2)cc1	HCV inh 1.1µM
CCN(CC)CCCNC(=S)N1CCN(c2nc(-c3ccccc3)cs2)CC1	Vaccinia Venus inconclusive, HCV inh 7.9µM
CC1CCN(S(=O)(=O)c2ccc3[nH]ccc3c2)CC1	HCMV antiviral -94 (no result: HCV inh)
COc1cccc(CCc2ccccc2OCC(CN(C)C)OC(=O)CCC(=O)O)c1 (stereo unspecified)	none (no result: HCMV antiviral, FMDV antiviral, HCV inh)
COc1cc2c(c(OC)c1OC)C(=O)CC2	none
COc1ccc(S(=O)(=O)N(CCc2ccccc2)CC(=O)NCc2ccc(C)cc2)cc1	none (no result: HCV inh)
O=C(CC1(O)C(=O)N(CCc2ccccc2)c2ccc(Br)cc21)c1ccccc1O (stereo unspecified)	HCMV antiviral -76.6 (no result: HCV inh)
CCOC(=O)C1CCN(C2CCN(C(=O)c3oc4c(C)c(C)ccc4c3C)CC2)CC1	none (no result: Vaccinia Venus, VACV mCherry inh)
COc1ccc(-c2nc3cnc(N4CCN(C)CC4)nc3n(CCc3ccccc3)c2=O)cc1	none (no result: Vaccinia Venus, HCMV antiviral, VACV mCherry inh, HCV inh)
CCOc1ccc(C(=O)NCCn2cc(SCC(=O)NCCc3ccc(OC)c(OC)c3)c3ccccc32)cc1	none (no result: HCV inh)
COc1cc(-c2cc(-c3ccccc3)nc(SCC(=O)Nc3nccs3)c2C#N)cc(OC)c1OC	none (no result: VACV mCherry inh)
COc1cc(S(=O)(=O)O)c(C)cc1N=Nc1c(O)ccc2cc(S(=O)(=O)O)ccc12	none (no result: HCMV antiviral, FMDV antiviral, HCV inh)
COc1cccc(/C=C/C(=O)Nc2ccc(OC)nc2)c1	HCMV antiviral -66
COc1ccc(NC(=O)CCc2nnc3n(Cc4ccccc4Cl)c(=O)c4ccccc4n23)cc1	none (no result: HCV inh)
C[n+]1ccnc2cc(Cl)ccc21	Vaccinia Venus 2.2µM, VACV mCherry inh 11µM (no result: HCMV antiviral, FMDV antiviral, HCV inh)
